Calls of active or inactive are those of the source. Rule for the calls: active = hit-call score of the fitted dose curve at least 0.9, where 1 is the maximum; inactive = score below 0.9.
Assays:
[1] = read-out: CFLAR gene, CFLAR (gene 8837); test: LTEA_HepaRG_CFLAR: Life Technologies and Expression Analysis (LTEA) Assay for CFLAR gene using HepaRG (AID 2283455); conditions: mRNA level, 48 h; actives raise or lower the signal
Summary of the method: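 Differentiated HepaRG cells in serum-free induction medium were exposed 48 h in duplicate to eight half-log concentrations up to 100 uM in 0.5% DMSO; mRNA measured by TaqMan qRT-PCR, normalized to ACTB, GAPDH, POLR2A; bidirectional fitting versus DMSO.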

[2] = read-out: Forkhead box O1 (FOXO1), FOXO1 (gene 2308); test: LTEA_HepaRG_FOXO1: Life Technologies and Expression Analysis (LTEA) Assay for Forkhead box O1 (FOXO1) using HepaRG (AID 2283456); conditions: mRNA level, 48 h; actives raise or lower the signal
Summary of the method: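 Differentiated HepaRG cells, in serum-free induction medium with 0.5% DMSO, exposed 48 h in duplicate to 8-point half-log series from 100 uM. FOXO1 mRNA measured by TaqMan qRT-PCR, normalized to ACTB, GAPDH, POLR2A; bidirectional fit versus DMSO.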

[3] = read-out: growth arrest and DNA damage 45 (GADD45A), GADD45A (gene 1647); test: LTEA_HepaRG_GADD45A: Life Technologies and Expression Analysis (LTEA) Assay for growth arrest and DNA damage 45 (GADD45A) using HepaRG (AID 2283458); conditions: mRNA level, 48 h; actives raise or lower the signal
Summary of the method: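 Differentiated HepaRG cells exposed 48 h in serum-free induction medium to 8 concentrations, top 100 uM in half-log steps, 0.5% DMSO. GADD45A mRNA quantified by qRT-PCR, normalized to ACTB, GAPDH and POLR2A; bidirectional fit versus DMSO.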

[4] = read-out: Forkhead box O3 (FOXO3), FOXO3 (gene 2309); test: LTEA_HepaRG_FOXO3: Life Technologies and Expression Analysis (LTEA) Assay for Forkhead box O3 (FOXO3) using HepaRG (AID 2283459); conditions: mRNA level, 48 h; actives raise or lower the signal
Summary of the method: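 Differentiated human HepaRG cells, 48 h post-plating, exposed in duplicate for 48 h in serum-free induction medium; 8-point half-log series from 100 uM in 0.5% DMSO. FOXO3 mRNA by TaqMan qRT-PCR, normalized to ACTB/GAPDH/POLR2A; bidirectional fit versus DMSO.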

[5] = read-out: ABC Transporter (ABCB1), ABCB1 (gene 5243); test: LTEA_HepaRG_ABCB1: Life Technologies and Expression Analysis (LTEA) Assay for ABC Transporter (ABCB1) using HepaRG (AID 2283460); conditions: mRNA level, 48 h; actives raise or lower the signal
Summary of the method: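 HepaRG cells exposed in duplicate for 48 h in serum-free induction medium to eight half-log concentrations up to 100 uM in 0.5% DMSO. ABCB1 mRNA quantified by qRT-PCR, normalised to ACTB, GAPDH and POLR2A; fitted bidirectionally versus DMSO.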

[6] = read-out: growth arrest and DNA damage 45 (GADD45B), GADD45B (gene 4616); test: LTEA_HepaRG_GADD45B: Life Technologies and Expression Analysis (LTEA) Assay for growth arrest and DNA damage 45 (GADD45B) using HepaRG (AID 2283461); conditions: mRNA level, 48 h; actives raise or lower the signal
Summary of the method: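 qRT-PCR read-out (Fluidigm TaqMan, housekeeping-normalized) of mRNA change in human HepaRG cells after 48 h chemical exposure; 8-point curve, top 100 uM, half-log steps, 0.5% DMSO vehicle; gain or loss fitted relative to DMSO baseline.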

[7] = read-out: ABC Transporter (ABCC3), ABCC3 (gene 8714); test: LTEA_HepaRG_ABCC3: Life Technologies and Expression Analysis (LTEA) Assay for ABC Transporter (ABCC3) using HepaRG (AID 2283462); conditions: mRNA level, 48 h; actives raise or lower the signal
Summary of the method: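 qRT-PCR read-out of ABCC3 transcript, normalized to three housekeeping genes (ACTB, GAPDH, POLR2A), after 48 h chemical exposure of human HepaRG cells. Eight half-log concentrations, highest 100 uM, in 0.5% DMSO; gain or loss fitted relative to DMSO baseline.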

[8] = read-out: ABC Transporter (ABCB11), ABCB11 (gene 8647); test: LTEA_HepaRG_ABCB11: Life Technologies and Expression Analysis (LTEA) Assay for ABC Transporter (ABCB11) using HepaRG (AID 2283463); conditions: mRNA level, 48 h; actives raise or lower the signal
Summary of the method: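 Differentiated human HepaRG cells in serum-free induction medium, dosed in duplicate for 48 h. Eight-point half-log series from 100 uM in 0.5% DMSO; ABCB11 mRNA by qRT-PCR, normalized to ACTB, GAPDH, POLR2A, fitted bidirectionally versus DMSO.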

[9] = read-out: ABC Transporter (ABCC2), ABCC2 (gene 1244); test: LTEA_HepaRG_ABCC2: Life Technologies and Expression Analysis (LTEA) Assay for ABC Transporter (ABCC2) using HepaRG (AID 2283464); conditions: mRNA level, 48 h; actives raise or lower the signal
Summary of the method: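 qRT-PCR (TaqMan, Fluidigm array) read-out of ABCC2 mRNA, normalized to three housekeeping genes. Differentiated HepaRG cells were treated 48 h in serum-free induction medium with 8-point half-log series from 100 uM in 0.5% DMSO; curves fitted bidirectionally relative to DMSO.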

[10] = read-out: Broad substrate specificity ATP-binding cassette transporter ABCG2 (Homo sapiens) (UniProt Q9UNQ0); test: LTEA_HepaRG_ABCG2: Life Technologies and Expression Analysis (LTEA) Assay for ABC Transporter (ABCG2) using HepaRG (AID 2283465); conditions: mRNA level, 48 h; actives raise or lower the signal
Summary of the method: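 Differentiated HepaRG cells were exposed for 48 h in serum-free induction medium to 8 half-log concentrations, top 100 uM, in 0.5% DMSO. ABCG2 mRNA was measured by qRT-PCR, normalized to ACTB, GAPDH and POLR2A, with bidirectional fitting versus DMSO.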

[11] = read-out: ATP-citrate lyase (ACLY), ACLY (gene 47); test: LTEA_HepaRG_ACLY: Life Technologies and Expression Analysis (LTEA) Assay for ATP-citrate lyase (ACLY) using HepaRG (AID 2283466); conditions: mRNA level, 48 h; actives raise or lower the signal
Summary of the method: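 Differentiated HepaRG cells exposed 48 h in serum-free induction medium to eight half-log concentrations up to 100 uM in 0.5% DMSO, duplicates. Transcript measured by Fluidigm TaqMan qRT-PCR, normalized to ACTB, GAPDH, POLR2A; bidirectional fit versus DMSO.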

[12] = read-out: Peroxisomal acyl-coenzyme A oxidase 1 (ACOX1) gene, ACOX1 (gene 51); test: LTEA_HepaRG_ACOX1: Life Technologies and Expression Analysis (LTEA) Assay for Peroxisomal acyl-coenzyme A oxidase 1 (ACOX1) gene using HepaRG (AID 2283467); conditions: mRNA level, 48 h; actives raise or lower the signal
Summary of the method: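 HepaRG cells, plated 48 h then switched to serum-free induction medium, were exposed in duplicate for 48 h to 8-point half-log concentrations up to 100 uM in 0.5% DMSO. ACOX1 mRNA was measured by qRT-PCR, normalized to ACTB/GAPDH/POLR2A, and fitted bidirectionally versus DMSO.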

[13] = read-out: Alkaline Phosphatase, Placental (ALPP) gene, ALPP (gene 250); test: LTEA_HepaRG_ALPP: Life Technologies and Expression Analysis (LTEA) Assay for Alkaline Phosphatase, Placental (ALPP) gene using HepaRG (AID 2283468); conditions: mRNA level, 48 h; actives raise or lower the signal
Summary of the method: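 qRT-PCR readout of ALPP mRNA (Fluidigm TaqMan), normalized to ACTB/GAPDH/POLR2A, after 48 h chemical exposure of HepaRG cells; 8-point half-log series, top 100 uM, 0.5% DMSO vehicle. Bidirectional curve fit versus DMSO baseline.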

[14] = read-out: Bcl-2 (BAD) gene, BAD (gene 572); test: LTEA_HepaRG_BAD: Life Technologies and Expression Analysis (LTEA) Assay for Bcl-2 (BAD) gene using HepaRG (AID 2283469); conditions: mRNA level, 48 h; actives raise or lower the signal
Summary of the method: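 Differentiated HepaRG cells were exposed in duplicate in 0.5% DMSO for 48 h to eight-point half-log concentrations up to 100 uM. BAD mRNA was measured by Fluidigm TaqMan qRT-PCR, normalized to ACTB, GAPDH and POLR2A, and fitted bidirectionally against DMSO.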

[15] = read-out: Bcl-2 (BAX) gene, BAX (gene 581); test: LTEA_HepaRG_BAX: Life Technologies and Expression Analysis (LTEA) Assay for Bcl-2 (BAX) gene using HepaRG (AID 2283470); conditions: mRNA level, 48 h; actives raise or lower the signal
Summary of the method: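 Differentiated HepaRG cells exposed 48 h in serum-free induction medium, eight half-log concentrations from 100 uM, in duplicate, 0.5% DMSO vehicle. BAX mRNA by TaqMan qRT-PCR, normalised to ACTB, GAPDH and POLR2A.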

[16] = read-out: adenosine kinase (ADK) gene, ADK (gene 132); test: LTEA_HepaRG_ADK: Life Technologies and Expression Analysis (LTEA) Assay for adenosine kinase (ADK) gene using HepaRG (AID 2283471); conditions: mRNA level, 48 h; actives raise or lower the signal
Summary of the method: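 HepaRG (human liver), 48 h chemical exposure, 8-pt half-log series, top 100 uM, 0.5% DMSO vehicle. Readout: ADK mRNA by qRT-PCR vs housekeeping genes; bidirectional curve fit relative to DMSO baseline.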

[17] = read-out: Alpha-fetoprotein (AFP) gene, AFP (gene 174); test: LTEA_HepaRG_AFP: Life Technologies and Expression Analysis (LTEA) Assay for Alpha-fetoprotein (AFP) gene using HepaRG (AID 2283472); conditions: mRNA level, 48 h; actives raise or lower the signal
Summary of the method: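 Differentiated human HepaRG cells exposed 48 h in serum-free induction medium, 8-point half-log series from 100 uM in 0.5% DMSO, duplicate. AFP mRNA by qRT-PCR, normalized to ACTB, GAPDH, POLR2A; bidirectional fit vs DMSO.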

[18] = read-out: BCL2L11 (gene 10018); test: LTEA_HepaRG_BCL2L11: Life Technologies and Expression Analysis (LTEA) Assay for Bcl-2 (BCL2L11) gene using HepaRG (AID 2283473); conditions: mRNA level, 48 h; actives raise or lower the signal
Summary of the method: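 HepaRG, 48 h exposure, 8-pt half-log series from 100 uM in 0.5% DMSO, duplicates; qRT-PCR (Fluidigm TaqMan) for BCL2L11, housekeeping-normalized; bidirectional curve fit relative to DMSO baseline.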

[19] = read-out: Apolipoprotein A-V (APOA5) gene, APOA5 (gene 116519); test: LTEA_HepaRG_APOA5: Life Technologies and Expression Analysis (LTEA) Assay for Apolipoprotein A-V (APOA5) gene using HepaRG (AID 2283474); conditions: mRNA level, 48 h; actives raise or lower the signal
Summary of the method: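 HepaRG, 48 h chemical exposure in serum-free induction medium, 8-pt half-log series (top 100 uM), 0.5% DMSO vehicle, duplicates. Readout: APOA5 mRNA by qRT-PCR, housekeeping-normalized; bidirectional fit vs DMSO baseline.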

[20] = CEETOX_H295R_TESTO: CeeTox H295R High-throughput Steroidogenesis Assay for Testosterone (TESTO) (AID 2283457); conditions: actives raise or lower the signal
Summary of the method: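 Readout: testosterone quantified by HPLC-MS/MS (C18, ESI positive) after MTBE liquid-liquid extraction of culture medium. Cells were H295R, 48 h chemical exposure per OECD 456 with modifications. Gain or loss of signal fitted relative to DMSO.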

Measured: AC50

Broad substrate specificity ATP-binding cassette transporter ABCG2 (Homo sapiens), sequence (Q9UNQ0 whole entry, looked up): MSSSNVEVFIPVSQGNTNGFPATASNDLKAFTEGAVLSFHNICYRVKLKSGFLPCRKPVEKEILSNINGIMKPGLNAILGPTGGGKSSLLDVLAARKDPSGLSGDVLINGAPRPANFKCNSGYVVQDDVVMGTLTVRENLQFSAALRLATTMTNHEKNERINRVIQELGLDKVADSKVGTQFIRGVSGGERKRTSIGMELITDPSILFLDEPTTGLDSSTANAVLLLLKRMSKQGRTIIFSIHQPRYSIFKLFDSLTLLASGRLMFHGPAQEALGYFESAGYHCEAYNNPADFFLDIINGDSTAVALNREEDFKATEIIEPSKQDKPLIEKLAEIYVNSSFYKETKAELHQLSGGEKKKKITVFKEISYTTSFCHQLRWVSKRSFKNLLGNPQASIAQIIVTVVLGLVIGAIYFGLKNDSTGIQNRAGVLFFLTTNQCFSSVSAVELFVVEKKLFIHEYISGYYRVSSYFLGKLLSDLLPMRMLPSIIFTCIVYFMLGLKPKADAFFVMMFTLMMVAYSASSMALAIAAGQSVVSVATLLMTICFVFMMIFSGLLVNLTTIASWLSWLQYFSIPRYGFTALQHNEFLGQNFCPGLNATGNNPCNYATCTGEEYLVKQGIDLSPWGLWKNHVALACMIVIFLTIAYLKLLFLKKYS

O=C(O)CC(O)C(=O)O (stereo not given)
not listed: [20]
inactive: all other assays above

CCc1cc(SCc2sc(-c3ccc(C(F)(F)F)cc3)nc2CN2CCN(c3ccc(OC)cc3)CC2)ccc1OCC(=O)O
inactive: [19]
active: [1] 92.2 µM | [2] 92.4 µM | [3] 8.67 µM | [4] 93.5 µM | [5] 25 µM | [6] 92.7 µM | [7] 90.3 µM | [8] 8.6 µM | [9] 93.3 µM | [10] 7.49 µM | [11] 93.4 µM | [12] 92.7 µM | [13] 6.34 µM | [14] 87 µM | [15] 97.2 µM | [16] 90.9 µM | [17] 7.69 µM

O=C(O)c1cccc(N(Cc2cccnc2)c2ccc(OC(F)F)c(OC(F)F)c2)c1
active: [5] 50 µM | [8] 90.6 µM | [11] 83.3 µM | [13] 79.9 µM
not listed: [12] | [18]
inactive: all other assays above

CC[C@H]1OC(=O)[C@H](C)[C@@H](O[C@H]2C[C@@](C)(OC)[C@@H](O)[C@H](C)O2)[C@H](C)[C@@H](O[C@@H]2O[C@H](C)C[C@H](N(C)C)[C@H]2O)[C@](C)(O)C[C@@H](C)C(=O)[C@H](C)[C@@H](O)[C@]1(C)O
not listed: [16] | [18] | [20]
inactive: all other assays above

COCCOCCOCCOC
not listed: [14] | [18] | [20]
inactive: all other assays above

Cc1c(-c2cccnc2)c2ccccc2n1CCCCC(=O)O
not listed: [14] | [18] | [20]
inactive: all other assays above

Cc1ccc(S(=O)(=O)O)cc1C
not listed: [20]
inactive: all other assays above
